Reference: PubChem BioAssay (NCATS)
Inconclusive results are not listed. Activity calls are given as the source filed them. Calls come from the whole dose curve; as a rule, active = well fitted curve in the direction sought with a large enough effect; inconclusive = small, poorly fitted or top-dose-only effect, or another doubt; inactive = no such curve, though single readings can be large; an effect the other way counts as inactive or inconclusive.

System: not listed separately
Experiment: HepG2 viability counterscreen (readout 2: ATP content) against the NCATS DSHEA and TCM libraries (AID 1794840);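 note: HepG2 cells exposed to substances for about 24 h; 0% is about no effect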
Settings: ATP content luminescence; series mostly up to 27.3 µM; activity change, negative = cytotoxic: at the top concentration
Procedure, shortened: (§1)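 After HepG2 cells attach for ~4 h, substances are added and incubated ~24 h at 37C, 5% CO2. GF-AFC fluorescence then CellTiter-Glo luminescence give protease and ATP readouts.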

| Compound | activity change, negative = cytotoxic |
| --- | --- |
| NC(=O)NC1NC(=O)NC1=O (centres undefined) | 13.5% (inactive) |
| O=C(/C=C/c1ccc(O)c(O)c1)O[C@@H]1C[C@@](OC(=O)/C=C/c2ccc(O)c(O)c2)(C(=O)O)C[C@@H](O)[C@@H]1O | 12.4% (inactive) |
| CC(C)=CCC[C@@](C)(O)[C@H]1CC=C(C)CC1 | -1.93% (inactive) |
| Cc1ccc(C(C)C)c(O)c1 | -0.917% (inactive) |

System: not listed separately
Experiment: HepG2 viability counterscreen (readout 1: protease activity) against the NCATS DSHEA and TCM libraries (AID 1794841);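 note: cells exposed to compounds for about 24 h before the protease read; 0% is about no effect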
Settings: qHTS concentration series; series mostly up to 27.3 µM; activity change, negative = inhibition: at the top concentration
Procedure, shortened: as §1

| Compound | activity change, negative = inhibition |
| --- | --- |
| NC(=O)NC1NC(=O)NC1=O (centres undefined) | 21.9% (inactive) |
| O=C(/C=C/c1ccc(O)c(O)c1)O[C@@H]1C[C@@](OC(=O)/C=C/c2ccc(O)c(O)c2)(C(=O)O)C[C@@H](O)[C@@H]1O | 11.1% (inactive) |
| CC(C)=CCC[C@@](C)(O)[C@H]1CC=C(C)CC1 | 24.5% (inactive) |
| Cc1ccc(C(C)C)c(O)c1 | 8.39% (inactive) |

Target: Glutathione peroxidase 1 (Homo sapiens) (UniProt P07203)
Sequence (P07203 whole entry, looked up): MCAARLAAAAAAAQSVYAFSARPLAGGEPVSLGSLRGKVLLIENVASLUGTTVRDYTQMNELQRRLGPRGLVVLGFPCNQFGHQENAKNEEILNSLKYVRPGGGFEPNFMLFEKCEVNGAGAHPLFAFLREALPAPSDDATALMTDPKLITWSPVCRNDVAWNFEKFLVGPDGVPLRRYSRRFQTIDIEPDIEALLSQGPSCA
Experiment: Primary qHTS Assay for Inhibitors of Recombinant Selenoprotein Glutathione Peroxidase 1 (GPX1) (AID 1845191); note: nearly all actives have a fitted effect of over 65% in size; note: potency is the fitted concentration of half-maximal effect; for activity, negative = inhibition: % is set by controls: 0 for no effect and ±100 for the full control effect
Settings: recombinant GPX1, GR-coupled NADPH fluorescence, 15 min; series mostly up to 48.8 µM; activity, negative = inhibition: at the top concentration; outcome: at the top concentration
Procedure, shortened: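 10 nM GPX1 + cpd, 30 min RT; start w/ 1 mM GSH, 0.5 mM cumene hydroperoxide, 0.5 mM NADPH, 100 nM GR, 0.01% BSA; buffer 50 mM Tris-HCl pH 7.5, 2 mM EDTA, 150 mM NaCl; Fl 340/450, 0 & 15 min.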

| Compound | activity, negative = inhibition | outcome | Potency |
| --- | --- | --- | --- |
| Cc1ccsc1/C=C/C1=NCCCN1C | 0.14% (inactive) | – | – |
| CN[C@@H]1[C@@H](O)[C@@H](O[C@@H]2[C@H](O)[C@H](O[C@H]3OC(CN)=CC[C@H]3N)[C@@H](N)C[C@H]2N)OCC1(C)O (some centres undefined) | – | inactive | – |
| CC1(C)S[C@@H]2[C@H](N=CN3CCCCCC3)C(=O)N2[C@H]1C(=O)O | -16.5% (inactive) | – | – |
| C=CCN1C[C@H](C(=O)N(CCCN(C)C)C(=O)NCC)C[C@@H]2c3cccc4[nH]cc(c34)C[C@H]21 | -8.67% (inactive) | – | – |
| COC(=O)N/N=C/c1c[n+]([O-])c2ccccc2[n+]1[O-] | – | inactive | – |
| CCN[C@H]1CN(CCCOC)S(=O)(=O)c2sc(S(N)(=O)=O)cc21 | -16.3% (inactive) | – | – |
| NC(=O)NC1NC(=O)NC1=O (centres undefined) | -5.2% (inactive) | – | – |
| CN1C(=O)CC(c2ccccc2)C1=O (centres undefined) | -0.709% (inactive) | – | – |
| C=CCOc1ccccc1OCC(O)CNC(C)C (centres undefined) | -9.9% (inactive) | – | – |
| C1CCN2C[C@@H]3C[C@@H](CN4CCCC[C@@H]34)[C@H]2C1 | 3.78% (inactive) | – | – |
| CC(C)(C)NCC(O)COc1cccc2c1CCC(=O)N2 (centres undefined) | -0.435% (inactive) | – | – |
| CC(=O)[C@@]1(O)CC[C@H]2[C@@H]3C[C@H](C)C4=CC(=O)C=C[C@]4(C)[C@@]3(F)[C@@H](O)C[C@@]21C | – | inactive | – |
| C[n+]1ccccc1/C=N/O | – | inactive | – |
| O=C(NCC(O)CO)c1c(I)c(C(=O)NCC(O)CO)c(I)c(N(CCO)C(=O)CO)c1I (centres undefined) | -17.3% (inactive) | – | – |
| CC1(C)S[C@@H]2[C@H](NC(=O)C(C(=O)O)c3ccccc3)C(=O)N2[C@H]1C(=O)O (some centres undefined) | – | inactive | – |
| C[C@]1(Cn2ccnn2)[C@H](C(=O)O)N2C(=O)C[C@H]2S1(=O)=O | 0.83% (inactive) | – | – |
| CCOC(=O)[C@H](CCc1ccccc1)N[C@@H](C)C(=O)N1Cc2cc(OC)c(OC)cc2C[C@H]1C(=O)O | – | inactive | – |

| Compound | activity, negative = inhibition | outcome | Potency |
| --- | --- | --- | --- |
| CC(C)NC[C@@H](O)COc1ccc(CC(N)=O)cc1 | -8.18% (inactive) | – | – |
| C/C=C1\[C@H]2C=C(C)C[C@]1(N)c1ccc(=O)[nH]c1C2 | -25.8% (inactive) | – | – |
| CC(=O)N[C@H]1[C@H]([C@H](O)[C@H](O)CO)OC(C(=O)O)=C[C@@H]1N=C(N)N | -5.12% (inactive) | – | – |
| COc1ccccc1OCC(O)CO (centres undefined) | -13% (inactive) | – | – |
| O=C(O)C(S)C(S)C(=O)O (centres undefined) | – | – | 7.18 µM (active) |
| CC(=O)N(CC(O)CN(C(C)=O)c1c(I)c(C(=O)NCC(O)CO)c(I)c(C(=O)NCC(O)CO)c1I)c1c(I)c(C(=O)NCC(O)CO)c(I)c(C(=O)NCC(O)CO)c1I (centres undefined) | 3.88% (inactive) | – | – |
| CN[C@@H]1[C@H](O)[C@H](NC)[C@H]2O[C@@]3(O)C(=O)C[C@@H](C)O[C@H]3O[C@@H]2[C@H]1O | – | inactive | – |
| CCOc1ccccc1O[C@H](c1ccccc1)[C@H]1CNCCO1 | – | inactive | – |
| CCCNC(C)C(=O)Nc1c(C)csc1C(=O)OC (centres undefined) | 3.86% (inactive) | – | – |
| C[N+]1(C)CCCC(OC(=O)C(O)(c2ccccc2)c2ccccc2)C1 (centres undefined) | – | inactive | – |
| Cn1cc(C(=O)[C@@H]2CCc3nc[nH]c3C2)c2ccccc21 | – | inactive | – |
| C[C@@H](c1ncncc1F)C(O)(Cn1cncn1)c1ccc(F)cc1F (some centres undefined) | -2.37% (inactive) | – | – |
| NS(=O)(=O)c1cc(C2(O)NC(=O)c3ccccc32)ccc1Cl (centres undefined) | -12.4% (inactive) | – | – |
| CC1(C)[C@@H](OC(=O)CCC(=O)O)CC[C@]2(C)[C@H]3C(=O)C=C4[C@@H]5C[C@@](C)(C(=O)O)CC[C@]5(C)CC[C@@]4(C)[C@]3(C)CC[C@@H]12 | – | inactive | – |
| CC[C@H](C)[C@H](N)C(=O)O | 4.53% (inactive) | – | – |
| Cc1ccc(C(C)C)c(O)c1 | – | inactive | – |
| CCOC(=O)OC(C)OC(=O)[C@@H]1N2C(=O)[C@@H](NC(=O)[C@H](N)c3ccccc3)[C@H]2SC1(C)C (some centres undefined) | -14.1% (inactive) | – | – |

Target: Phospholipid hydroperoxide glutathione peroxidase GPX4 (Homo sapiens) (UniProt P36969)
Sequence (P36969 whole entry, looked up): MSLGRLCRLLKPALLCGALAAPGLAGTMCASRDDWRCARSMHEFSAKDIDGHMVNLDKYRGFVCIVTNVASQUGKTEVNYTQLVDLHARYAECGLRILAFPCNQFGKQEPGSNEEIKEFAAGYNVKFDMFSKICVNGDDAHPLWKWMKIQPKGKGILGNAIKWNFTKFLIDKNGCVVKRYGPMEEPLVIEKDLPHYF
Experiment: Primary qHTS Assay for Inhibitors of Recombinant Selenoprotein Glutathione Peroxidase 4 (GPX4) (AID 1845192); note: nearly all actives have a fitted effect of over 65% in size; for activity change, negative = inhibition: % is set by controls: 0 for no effect and ±100 for the full control effect
Settings: recombinant GPX4, GR-coupled NADPH fluorescence, 15 min; series mostly up to 50 µM; activity change, negative = inhibition: at the top concentration; outcome: at the top concentration
Procedure, shortened: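 NADPH consumption, followed by fluorescence at 340/450 nm between 0 and 15 min, reports GPX4 activity via coupled glutathione reductase (100 nM). Enzyme 200 nM was pre-exposed to compound 30 min; 0.5 mM cumene hydroperoxide and 1 mM GSH served as substrates.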

| Compound | outcome | activity change, negative = inhibition |
| --- | --- | --- |
| Cc1ccsc1/C=C/C1=NCCCN1C | inactive | – |
| CN[C@@H]1[C@@H](O)[C@@H](O[C@@H]2[C@H](O)[C@H](O[C@H]3OC(CN)=CC[C@H]3N)[C@@H](N)C[C@H]2N)OCC1(C)O (some centres undefined) | inactive | – |
| CC1(C)S[C@@H]2[C@H](N=CN3CCCCCC3)C(=O)N2[C@H]1C(=O)O | – | -8.94% (inactive) |
| COC(=O)N/N=C/c1c[n+]([O-])c2ccccc2[n+]1[O-] | inactive | – |
| CCN[C@H]1CN(CCCOC)S(=O)(=O)c2sc(S(N)(=O)=O)cc21 | – | -8.4% (inactive) |
| NC(=O)NC1NC(=O)NC1=O (centres undefined) | – | -6.46% (inactive) |
| CN1C(=O)CC(c2ccccc2)C1=O (centres undefined) | – | 1.29% (inactive) |
| C=CCOc1ccccc1OCC(O)CNC(C)C (centres undefined) | – | -17.9% (inactive) |
| C1CCN2C[C@@H]3C[C@@H](CN4CCCC[C@@H]34)[C@H]2C1 | – | 2.1% (inactive) |
| CC(C)(C)NCC(O)COc1cccc2c1CCC(=O)N2 (centres undefined) | – | -6.07% (inactive) |
| CC(=O)[C@@]1(O)CC[C@H]2[C@@H]3C[C@H](C)C4=CC(=O)C=C[C@]4(C)[C@@]3(F)[C@@H](O)C[C@@]21C | inactive | – |
| C[n+]1ccccc1/C=N/O | inactive | – |
| O=C(NCC(O)CO)c1c(I)c(C(=O)NCC(O)CO)c(I)c(N(CCO)C(=O)CO)c1I (centres undefined) | – | -19.9% (inactive) |
| CC1(C)S[C@@H]2[C@H](NC(=O)C(C(=O)O)c3ccccc3)C(=O)N2[C@H]1C(=O)O (some centres undefined) | inactive | – |
| C[C@]1(Cn2ccnn2)[C@H](C(=O)O)N2C(=O)C[C@H]2S1(=O)=O | – | -1.49% (inactive) |
| CCOC(=O)[C@H](CCc1ccccc1)N[C@@H](C)C(=O)N1Cc2cc(OC)c(OC)cc2C[C@H]1C(=O)O | inactive | – |

| Compound | outcome | activity change, negative = inhibition |
| --- | --- | --- |
| CC(C)NC[C@@H](O)COc1ccc(CC(N)=O)cc1 | – | -1.51% (inactive) |
| C/C=C1\[C@H]2C=C(C)C[C@]1(N)c1ccc(=O)[nH]c1C2 | – | 4.88% (inactive) |
| CC(=O)N[C@H]1[C@H]([C@H](O)[C@H](O)CO)OC(C(=O)O)=C[C@@H]1N=C(N)N | inactive | – |
| COc1ccccc1OCC(O)CO (centres undefined) | – | -7.27% (inactive) |
| CC(=O)N(CC(O)CN(C(C)=O)c1c(I)c(C(=O)NCC(O)CO)c(I)c(C(=O)NCC(O)CO)c1I)c1c(I)c(C(=O)NCC(O)CO)c(I)c(C(=O)NCC(O)CO)c1I (centres undefined) | inactive | – |
| CN[C@@H]1[C@H](O)[C@H](NC)[C@H]2O[C@@]3(O)C(=O)C[C@@H](C)O[C@H]3O[C@@H]2[C@H]1O | inactive | – |
| CCOc1ccccc1O[C@H](c1ccccc1)[C@H]1CNCCO1 | inactive | – |
| CCCNC(C)C(=O)Nc1c(C)csc1C(=O)OC (centres undefined) | inactive | – |
| C[N+]1(C)CCCC(OC(=O)C(O)(c2ccccc2)c2ccccc2)C1 (centres undefined) | inactive | – |
| Cn1cc(C(=O)[C@@H]2CCc3nc[nH]c3C2)c2ccccc21 | inactive | – |
| C[C@@H](c1ncncc1F)C(O)(Cn1cncn1)c1ccc(F)cc1F (some centres undefined) | inactive | – |
| NS(=O)(=O)c1cc(C2(O)NC(=O)c3ccccc32)ccc1Cl (centres undefined) | – | -1.31% (inactive) |
| CC1(C)[C@@H](OC(=O)CCC(=O)O)CC[C@]2(C)[C@H]3C(=O)C=C4[C@@H]5C[C@@](C)(C(=O)O)CC[C@]5(C)CC[C@@]4(C)[C@]3(C)CC[C@@H]12 | inactive | – |
| CC[C@H](C)[C@H](N)C(=O)O | inactive | – |
| Cc1ccc(C(C)C)c(O)c1 | – | 0.0025% (inactive) |
| CCOC(=O)OC(C)OC(=O)[C@@H]1N2C(=O)[C@@H](NC(=O)[C@H](N)c3ccccc3)[C@H]2SC1(C)C (some centres undefined) | – | -16.5% (inactive) |
